In PubChem BioAssay:
Values joined by “and” are separate entries in the source; they are usually repeats but may differ in a detail not shown here. Equal values may be shown once. Values without a mark were called inactive. Active and inactive are the calls of the source.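 How the source made its calls: active means inhibition at or above 50% relative to wild type and mutant plate controls; inactive means inhibition below 50%.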

Assay: loss of swimming-algae plug formation – whole organism, Chlamydomonas reinhardtii, WT vs cilia-less mutant, absorbance, 96-well, primary screen (AID 463189);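 further: 0% = wild type cc124 cells in DMSO and 100% = ciliumless bld1 mutant cells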
Conditions: Chlamydomonas reinhardtii gravitaxis, OD600 absorbance, 2 days; at 10 µM; active compounds read high

Point of comparison: `CC(=O)NBr`, inhibition 10%. Against it:
- COc1ccc2c(c1O)-c1cccc3c1[C@@H](C2)N(C)CC3 — lower, 6.42%
- CN1C2CCC1CC(OC(c1ccccc1)c1ccccc1N)C2 (stereo not drawn) — lower, -4.19%
- CC(C)NP(=O)(NC(C)C)OP(=O)(NC(C)C)NC(C)C — lower, 5.29%
- CCCN(CCC)C(=O)Cc1c(-c2ccc(Cl)cc2)nc2c(Cl)cc(Cl)cn12 — lower, -9.74%
- CCN(CC)c1ncnc2c1ncn2[C@@H]1O[C@H](COP(=O)(O)OP(=O)(O)C(Br)(Br)P(=O)(O)O)[C@@H](O)[C@H]1O — lower, -12.6%
- CCc1c(C(=O)OC)ncc2[nH]c3cc(OC)c(OC)cc3c12 — lower, 1.73%
- Cc1o[nH]c(=O)c1CC(N)C(=O)O (stereo not drawn) — lower, 5.41%
- NC(N)=NOCC[C@H](N)C(=O)O — lower, -0.094%
- CC(N)c1cccc(Cl)c1Cl (stereo not drawn) — lower, -4.86%
- CCCN(CCC)C1CCc2ccc(O)cc2C1 (stereo not drawn) — lower, 1.06%
- Nc1ccncc1 — higher, 14.4%
- N[C@@]1(C(=O)O)CC[C@@H](C(=O)O)C1 — lower, 5%
- CN1CCN(c2ccc3ccccc3n2)CC1 — higher, 23.3%
- C[C@H](Cc1ccc2c(c1)OC(C(=O)O)(C(=O)O)O2)NC[C@H](O)c1cccc(Cl)c1 — lower, 1.22%
- COC[C@H]1OC(=O)c2coc3c2[C@@]1(C)C1=C(C3=O)C2CCC(=O)[C@@]2(C)C[C@H]1OC(C)=O (stereo partly drawn) — lower, 4.09%
- COc1ccc2c(c[n+](C)c3c4cc5c(cc4ccc23)OCO5)c1OC — higher, 47%
- COC(=O)N1CCN(C(=O)Cc2ccc(Cl)c(Cl)c2)C(CN2CCCC2)C1 (stereo not drawn) — lower, -0.837%
- Clc1cccc(N2CCNCC2)c1 — lower, 1.7%
- CCCN(CCC)[C@H]1CCc2c(F)ccc(O)c2C1 — lower, -6.79%
- COc1ccc2c(c1)[C@@]13CCCC[C@H]1[C@@H](C2)NCC3 — lower, 4.9%
- CC(Cc1ccc(OCC(=O)O)cc1)NCC(O)c1cccc(Cl)c1 (stereo not drawn) — lower, 1%
- CC1(C(=O)O)C2CCC(O2)C1(C)C(=O)O (stereo not drawn) — lower, -0.9%
- C=CCN1C[C@@H](C)N([C@H](c2ccc(C(=O)N(CC)CC)cc2)c2cccc(OC)c2)C[C@@H]1C — lower, -6.39%
- COc1ccc(-n2nc(C(F)(F)F)cc2-c2ccc(Cl)cc2)cc1 — lower, -10.1%
- O=C1C=CC(=O)C=C1 — lower, -11.2%
- NC1CCc2cc(O)c(O)cc2C1 (stereo not drawn) — lower, -5.92%
- CNCCc1c[nH]c2ccc(O)cc12 — lower, 8.6%
- C[C@]12CC[C@@H](O)CC1CC[C@@H]1[C@@H]2CC[C@]2(C)C(=O)CC[C@@H]12 (stereo partly drawn) — lower, 0.791%
- CC(C)c1cccc(C(C)C)c1O — lower, -3.28%
- C=CCN1CCC2(C)c3cc(O)ccc3CC1C2C (stereo not drawn) — lower, 0.366%
- Cc1sc2ccccc2c1CC1=NCCN1 — higher, 20.7%
- C#CCOC(=O)C1=CCCN(C)C1 — lower, 6.87%
- CCCN(CCC)[C@@H]1CCc2ccc(O)cc2C1 — lower, -3.45%
- C[C@]12CC[C@H]3[C@@H](CCC4C[C@H](O)CC[C@@]43C)[C@@H]1CC[C@@H]2O (stereo partly drawn) — lower, 2.75%
- O=C(O)Cc1cnc[nH]1 — lower, 2.27%

In the case of `C[C@]12Cc3cn4c(nc3C=C1CCC1C2CC[C@@]2(C)[C@H]1CC[C@@]2(O)C#N)nc1ccccc14` (stereo partly drawn), the inhibition is reported as 72.1% (active).
In the case of `CCCN1CCC[C@@H]2Cc3[nH]ncc3C[C@H]21`, the inhibition is reported as 1.82% and 2.66%.
